L3MBTL1 block = inhibitors of human L3MBTL1; Q9Y468; AlphaScreen L3MBTL1–H3K9me1 peptide binding; Potency, µM (highest dose often 57.1 µM), most hits filed as inhibitors; 0.66% of 230,000 active; AID 485360; further: nearly all actives have a fitted effect of over 60% in size
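L3MBTL1 50 nM + b-AHA-H3(1-15)K9me1 75 nM, 30 min RT; compound added, 30 min RT; streptavidin donor/Ni-chelate acceptor beads 10 ug/mL each final, 30 min RT dark; AlphaScreen read.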
HP1b binding inh = blocks HP1-beta chromodomain binding to methylated histone tails; 0.56% of 390,000 active; AID 540317; Potency, µM (highest dose often 114 µM), actives largely listed as inhibitors; P83916; AlphaScreen HP1-beta / biotin-H3K9me3 peptide binding; further: nearly all actives have a fitted effect of over 70% in size
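HP1-beta protein (50 nM final) preincubated 30 min at room temperature with biotinylated H3(1-18)K9me3 peptide (50 nM) in PBS pH 7.4, 0.01% Tween-20, then compound added for 30 min. AlphaScreen streptavidin donor/nickel chelate acceptor beads (10 ug/mL final), 30 min dark, luminescence read.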
JMJD2A Tudor inh = inhibitors of human JMJD2A Tudor domain | AlphaScreen JMJD2A-Tudor / H3K4me3 peptide binding | 4.4% of 390,000 active | O75164 | Potency, µM (titrated, usually from 114 µM), hits mostly inhibitors | AID 504339; further: nearly all actives have a fitted effect of over 50% in size
BAZ2B block = inhibitors of human BAZ2B bromodomain; Q9UIF8; AlphaScreen BAZ2B-H3K14Ac peptide displacement; Potency, µM (titrated, usually from 114 µM), actives largely listed as inhibitors; 4.4% of 360,000 active; AID 504333; further: nearly all actives have a fitted effect of over 60% in size
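In this displacement format the biotinylated H3(5-23) peptide acetylated at Lys14 serves as ligand at 50 nM, with BAZ2B at 50 nM in PBS pH 7.4 containing 0.01% Tween-20. Donor and acceptor beads are 10 ug/mL final.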
G9a block = G9a (human) methyltransferase inhibition; Q96KQ7; G9a H3K9 monomethylation, AlphaScreen, 2 h; Potency, µM (doses to about 102 µM), hits mostly inhibitors; 8.8% of 350,000 active; AID 504332; further: nearly all actives have a fitted effect of over 75% in size
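Using a bead-based AlphaScreen, monomethylated H3K9 product from 2 h room-temperature reactions (G9a 20 nM, peptide 500 nM, SAM 20 uM) was detected with 0.5 ug/mL rabbit anti-H3K9me1 antibody.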
Of the large screens only hits and unclear results are named; the others gave an inactive call. In the library only some 11% were active in any assay of this set; here they are far more common. The call rests on the fitted dose curve; in most records, active means well fitted inhibition curve with a large enough effect; inconclusive means small, poorly fitted or top-dose-only effect; inactive means no such curve, though single readings can be large or run the other way.

Cc1ccc(SCC(=O)NCCN2C(=O)CSC2=O)cc1C	none (no result: L3MBTL1 block)
CCOC(=O)c1ccc(NS(=O)(=O)c2ccc3[nH]c(=O)[nH]c3c2)cc1	G9a block 11µM
Cn1nc(C(=O)N2CCN(c3ccc(F)cc3)CC2)c2c1-c1ccccc1SC2	JMJD2A Tudor inh inconclusive (no result: L3MBTL1 block)
O=C(NCCc1ccccc1)c1ccc(Cn2c(SCc3ccccc3F)nc3cccnc32)cc1	none (no result: L3MBTL1 block)
Cc1c(NC(=S)NC(=O)c2cccc3ccccc23)cccc1C(=O)O	none (no result: L3MBTL1 block)
O=C1C(Nc2cccc(O)c2)=C(N2CCCCC2)C(=O)c2ccccc21	L3MBTL1 block inconclusive, HP1b binding inh 22µM, JMJD2A Tudor inh 14µM, BAZ2B block 22µM (no result: G9a block)
CC1CCN(C(=S)c2ccc([N+](=O)[O-])cc2)CC1	HP1b binding inh inconclusive, BAZ2B block inconclusive, G9a block 7.9µM
COc1ccc(C2CC3(CC(C)(C)NC(SC)=N3)Oc3cc(O)cc(C)c32)cc1 (stereo unspecified)	JMJD2A Tudor inh 79µM, G9a block inconclusive
CCCN1C(=O)C(Cc2nc3ccccc3c(=O)n2CC)c2cc(Br)ccc21 (stereo unspecified)	none (no result: L3MBTL1 block)
NC(=O)[C@@H]1CCCNc2c(F)cc([N+](=O)[O-])cc2C(=O)N[C@@H](CO)C(=O)N[C@@H](Cc2ccc(O)cc2)C(=O)N1	G9a block inconclusive
CC(=O)Nc1ccc(NC(=O)C(C)Sc2nc3ccccc3c(=O)n2Cc2ccco2)cc1 (stereo unspecified)	G9a block 56µM
COc1ccccc1-c1nnc(C2CCN(S(=O)(=O)c3cccc([N+](=O)[O-])c3)CC2)o1	JMJD2A Tudor inh inconclusive, BAZ2B block inconclusive, G9a block inconclusive (no result: L3MBTL1 block)
CCOCCn1c(N2CCCC2)nc2c1c(=O)[nH]c(=O)n2C	BAZ2B block 56µM, G9a block inconclusive
Cc1ccc(NC(=O)CN2C(=O)S/C(=C\c3ccc(C(=O)O)cc3)C2=O)cc1	JMJD2A Tudor inh inconclusive, BAZ2B block 56µM
CN(CC(=O)Nc1ccccc1Cl)CC(=O)Nc1sc2c(c1C(N)=O)CCC2	none
O=C(CN1C(=O)/C(=C/c2cccc(Br)c2)SC1=S)Nc1cccnc1	G9a block inconclusive
O=C(O)CCC(=O)Nc1ccccc1C(=O)NCc1ccco1	G9a block inconclusive
Cc1nnc(C)n1/N=C/c1cccc([N+](=O)[O-])c1	none
Cc1ccc(NS(=O)(=O)c2ccc3c(c2)CCCN3C(=O)C2CCC2)c(C)c1	none (no result: L3MBTL1 block)
CCCCNC(=S)N1CCN(CC)CC1	HP1b binding inh inconclusive, JMJD2A Tudor inh 45µM, BAZ2B block 50µM (no result: G9a block)
Cc1ccc(N2CC(C)Cn3c2nc2c3c(=O)n(CC(=O)O)c(=O)n2C)cc1 (stereo unspecified)	none (no result: L3MBTL1 block)
COc1ccccc1NC1=C(N2CCCCC2)C(=O)c2ccccc2C1=O	HP1b binding inh inconclusive, JMJD2A Tudor inh 40µM, BAZ2B block 32µM, G9a block 6.3µM
Cc1cc2ccccn2c1C(=O)c1nc(NCc2ccco2)ncc1Cl	JMJD2A Tudor inh inconclusive, BAZ2B block inconclusive, G9a block inconclusive
Cc1nnc(CN(C)C(=O)CC2C(=O)NCCN2Cc2ccccc2C)o1 (stereo unspecified)	G9a block 35µM (no result: L3MBTL1 block)
N#CC1=C(N)OC2=C(C(=O)CC(c3ccccc3)C2)C1c1ccc2c(c1)OCO2 (stereo unspecified)	BAZ2B block inconclusive, G9a block inconclusive
CN1CCN(C(=O)Cn2c(-c3cccs3)cc3cc(Cl)ccc32)CC1	none (no result: L3MBTL1 block)
O=C(Nc1cccc([N+](=O)[O-])c1)c1ccc2ccccc2c1O	G9a block 16µM

Screening data: PubChem, National Center for Advancing Translational Sciences (NCATS)
